About 79,000 compounds went through this panel and 15% of them were active in at least one assay; those are over-represented in the sample as a whole. A number with no mark means an inactive call. Active and inactive are the calls of the source. No stated cut-off is given here; in the data, active means growth inhibition above about 70%; inactive means the rest.
Assays:
[1] = NCI Yeast Anticancer Drug Screen. Data for the rad50 strain (AID 155);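 further: 0% = growth of vehicle-only cultures of the same strain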; settings: S. cerevisiae rad50 strain growth inhibition, active compounds read high
Summary of the method: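 Inhibition values express reduced yeast growth in compound-treated cultures relative to vehicle-treated controls.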

[2] = NCI Yeast Anticancer Drug Screen. Data for the mec2-1 strain (AID 157); settings: S. cerevisiae mec2-1 strain, active compounds read high
Summary of the method: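 Test agents were screened against the mec2-1 yeast strain, with defined DNA repair or cell cycle alteration. Growth was scored as inhibition against vehicle-only controls.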

[3] = NCI Yeast Anticancer Drug Screen. Data for the sgs1 mgt1 strain (AID 161);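 further: 0% = growth of cultures given vehicle only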; settings: S. cerevisiae sgs1 mgt1 strain, active compounds read high
Summary of the method: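 Test agents were incubated with a DNA-repair-mutant yeast strain. Growth was then read and compared against vehicle-treated controls.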

[4] = NCI Yeast Anticancer Drug Screen. Data for the cln2 rad14 strain (AID 165);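 further: 0% = growth equal to vehicle treated cultures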; settings: S. cerevisiae cln2 rad14 strain, active compounds read high
Summary of the method: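 Growth of compound-exposed yeast (cln2 rad14 genotype) measured and expressed as inhibition relative to vehicle.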

[5] = NCI Yeast Anticancer Drug Screen. Data for the bub3 strain (AID 167); settings: S. cerevisiae bub3 mutant strain, active compounds read high
Summary of the method: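 Steps: expose the mutant yeast strain to compound; grow alongside vehicle-treated cultures; measure growth; express inhibition against the vehicle cultures.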

[6] = NCI Yeast Anticancer Drug Screen. Data for the mlh1 rad18 strain (AID 175); settings: S. cerevisiae mlh1 rad18 strain growth inhibition, active compounds read high
Summary of the method: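 In this whole-cell yeast screen, a strain with altered DNA damage repair is challenged with compound, and its growth is measured against matched vehicle-treated controls.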

[7] = at 5.0 µM (retest, dose inferred, filed as 0.5)
[8] = at 50.0 µM (retest, dose inferred, filed as 5.0)

Row | SMILES | growth inhibition [1, 7] | growth inhibition [1, 8] | growth inhibition ([1]; at 50.0 µM) | growth inhibition [2, 7] | growth inhibition [2, 8] | growth inhibition ([2]; at 50.0 µM) | growth inhibition [3, 7] | growth inhibition [3, 8] | growth inhibition ([3]; at 50.0 µM) | growth inhibition [4, 7] | growth inhibition [4, 8] | growth inhibition ([4]; at 50.0 µM) | growth inhibition [5, 7] | growth inhibition [5, 8] | growth inhibition ([5]; at 50.0 µM) | growth inhibition [6, 7] | growth inhibition [6, 8] | growth inhibition ([6]; at 50.0 µM)
1 | C[Si](C)(CCC(=O)O)O[Si](C)(C)CCC(=O)O | -6% | 91% (active) | 99.5% (active) | -4% | 92% (active) | 99.7% (active) | -6% | 91% (active) | 99.5% (active) | -1% | 59% | 98.2% (active) | -9% | 99% (active) | 99.5% (active) | -1% | 68% | 99.2% (active)
2 | Nc1ncnc2c1cnn2C1CCCCC1 | 3% | 79% (active) | 30.2% | -2% | 46% | 58.8% | 0% | 45% | 14.9% | -1% | 68% | 36.3% | -2% | 58% | 32.7% | 1% | 75% (active) | 71.2% (active)
3 | Cc1cc2nc3ccc(N)cc3oc-2cc1=[N+](C)C | 6% | 95% (active) | 95.6% (active) | 14% | 96% (active) | 92.8% (active) | -9% | 91% (active) | 74% (active) | -12% | 93% (active) | 81.5% (active) | -8% | 94% (active) | 78.2% (active) | 7% | 92% (active) | 3.8%
4 | CC(C)N(C(=O)CC1(O)CCCCC1)C(C)C | 2% | -14% | -0.25% | -5% | 1% | -11.9% | 1% | -11% | -14.6% | -6% | 4% | 73.8% (active) | -1% | 6% | -9.25% | 0% | -9% | 1.85%
5 | COc1cc(C2C(Cl)C(=O)N2NC(=O)c2ccccc2O)cc(OC)c1OC (centres undefined) | -8% | 77% (active) | 76.3% (active) | -10% | 70% (active) | 70.5% (active) | 1% | 81% (active) | 78.8% (active) | -2% | 40% | 35.2% | -11% | 48% | 80.8% (active) | 6% | 87% (active) | 78.8% (active)
6 | CC(Nc1ccc(S(=O)(=O)Nc2ncccn2)cc1)c1ccc2cccnc2c1O (centres undefined) | 38% | 99% (active) | 99.5% (active) | 2% | 99% (active) | 99.5% (active) | 11% | 99% (active) | 98.5% (active) | 19% | 99% (active) | 96.7% (active) | 11% | 99% (active) | 99.3% (active) | 14% | 98% (active) | 99.2% (active)
7 | O=C(O)c1ccccc1-c1c2ccc(=O)c(Br)c-2oc2c(Br)c(O)ccc12 | 13% | 93% (active) | 87.5% (active) | 42% | 99% (active) | 98% (active) | 33% | 98% (active) | 99.5% (active) | 14% | 96% (active) | 97.5% (active) | -1% | 96% (active) | 96.4% (active) | 49% | 97% (active) | 97.8% (active)
8 | NCCOB(c1ccccc1)c1ccccc1 | 12% | 99% (active) | 53.1% | 0% | 99% (active) | 54.2% | 3% | 99% (active) | 50.5% | 8% | 99% (active) | 99% (active) | 1% | 99% (active) | 99.3% (active) | 5% | 99% (active) | 51.3%
9 | C=CCOc1ccc(C2(c3ccc(OCC=C)cc3)C(=O)Nc3ccccc32)cc1 | 1% | 90% (active) | 84.1% (active) | -8% | 92% (active) | 86.8% (active) | 8% | 90% (active) | 89.2% (active) | 24% | 91% (active) | 86.5% (active) | 6% | 93% (active) | 87.9% (active) | 5% | 88% (active) | 86.6% (active)
10 | O=C(Nc1ccccc1)O/N=C1/CCCC/C1=C\c1ccccc1 | 26% | 77% (active) | 88.4% (active) | 41% | 85% (active) | 90.1% (active) | 57% | 86% (active) | 88.3% (active) | 65% | 85% (active) | 84.4% (active) | 54% | 87% (active) | 81.6% (active) | 35% | 88% (active) | 84.1% (active)
11 | COc1cc2c(Cc3ccc(OC)c(OC)c3)[n+](Cc3ccccc3)ccc2cc1NCc1ccccc1 | 90% (active) | 98% (active) | 89% (active) | 90% (active) | 99% (active) | 92.2% (active) | 93% (active) | 99% (active) | 86% (active) | 65% | 98% (active) | 89.6% (active) | 92% (active) | 99% (active) | 81.1% (active) | 88% (active) | 99% (active) | 92.7% (active)
12 | CC(=O)NC(CCC(=O)O)C(=O)O.[NH-]C1CCCCC1[NH-].[Pt+2] (centres undefined) | 96% (active) | 99% (active) | 99.5% (active) | 99% (active) | 99% (active) | 99.3% (active) | 98% (active) | 99% (active) | 100% (active) | 88% (active) | 98% (active) | 99.4% (active) | 99% (active) | 98% (active) | 99% (active) | 96% (active) | 99% (active) | 99.2% (active)
13 | CCc1cc2c(c3[nH]ccc13)[C@@H](C)C[C@H]2C | -3% | 99% (active) | 73% (active) | 3% | 99% (active) | 84.2% (active) | 0% | 99% (active) | 84.8% (active) | -3% | 98% (active) | 84.3% (active) | 9% | 98% (active) | 91.5% (active) | 2% | 99% (active) | 88.5% (active)
14 | COC(=O)c1nnn(-c2ccc(Cl)cc2Cl)c1C(=O)c1ccc(Cl)c(Cl)c1 | 11% | 99% (active) | 98.3% (active) | 2% | 99% (active) | 95.5% (active) | 4% | 99% (active) | 99% (active) | 11% | 98% (active) | 92.1% (active) | 17% | 99% (active) | 95.8% (active) | 19% | 99% (active) | 98.7% (active)
15 | CCCC(=O)Oc1c(Br)cc(Br)cc1Br | -1% | 17% | 21.6% | -4% | 7% | 21.3% | -4% | 7% | 19.1% | -6% | -19% | 44.9% | 1% | 19% | 45.5% | -1% | 12% | 20.6%
16 | S=C(NC/C(Br)=C/Br)Nc1cccc2ccccc12 | -30% | 99% (active) | 86% (active) | -18% | 99% (active) | 89.8% (active) | -21% | 99% (active) | 85.6% (active) | -5% | 99% (active) | 88.8% (active) | -25% | 99% (active) | 90.7% (active) | -13% | 99% (active) | 81.3% (active)
17 | CCOC(=O)Nc1nc2ccc(SC#N)cc2s1 | 8% | 85% (active) | 92.9% (active) | 1% | 81% (active) | 64.8% | 9% | 96% (active) | 79.8% (active) | 6% | 88% (active) | 57.5% | 23% | 93% (active) | 88.2% (active) | 9% | 94% (active) | 50.5%
18 | COc1ccc(/C=N/NC(=O)c2ccco2)cc1OC | -5% | 0% | 63.5% | -5% | -15% | 73.2% (active) | -3% | 5% | 23.8% | -21% | -20% | 19.1% | -7% | -13% | 56.2% | -6% | -14% | 35.8%

From PubChem BioAssay (NCI)
